The panel holds about 83,000 compounds, 20% with a hit somewhere; the sample as a whole holds those more often.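 Each cell line was grown in a 96-well plate and treated with one concentration of compound for 48 hours. Values below 10 were considered active.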 The source made the active and inactive calls.
Legend:
Experiment in all cases: NCI-60 one-dose screen, 48 h (100 = growth as untreated, 0 = no growth, -100 = all killed)
Details in all cases: 10 µM unless noted
DU-145 prostate = system: DU-145 prostate
K-562 leukemia = system: K-562 leukemia
MALME-3M melanoma = system: MALME-3M melanoma
MDA-MB-231 breast = system: MDA-MB-231 breast
SF-268 CNS = system: SF-268 CNS
SF-295 CNS = system: SF-295 CNS
SF-539 CNS = system: SF-539 CNS
UACC-257 melanoma = system: UACC-257 melanoma
M14 melanoma = system: M14 melanoma
HCT-15 colon = system: HCT-15 colon
HT29 colon = system: HT29 colon
SNB-75 CNS = system: SNB-75 CNS
SNB-19 CNS = system: SNB-19 CNS
U251 CNS = system: U251 CNS
PC-3 prostate = system: PC-3 prostate
SK-MEL-5 melanoma = system: SK-MEL-5 melanoma
UACC-62 melanoma = system: UACC-62 melanoma
LOX IMVI melanoma = system: LOX IMVI melanoma
SK-MEL-28 melanoma = system: SK-MEL-28 melanoma

Measured: growth

COc1ccc(C(=O)/C=C/c2c(OC)cc(OC)cc2OC)c(OC)c1
inactive: DU-145 prostate 18.3% | K-562 leukemia 18.5% | MDA-MB-231 breast 44.4% | SF-268 CNS 36.5% | SF-295 CNS 11.3% | UACC-257 melanoma 28.9% | SNB-19 CNS 33.6% | U251 CNS 15.5% | UACC-62 melanoma 11.9% | LOX IMVI melanoma 27.3% | SK-MEL-28 melanoma 56.8%
active: MALME-3M melanoma 3.17% | SF-539 CNS 8.25% | M14 melanoma 4.81% | HCT-15 colon 5.27% | HT29 colon 1.7% | SNB-75 CNS 8.7% | PC-3 prostate 6.39% | SK-MEL-5 melanoma -5.47%

CCOC(=O)C1CC(=O)c2cc(OC)c(OC)cc2C1 (configuration not stated)
inactive: DU-145 prostate 111% | K-562 leukemia 88% | MALME-3M melanoma 132% | MDA-MB-231 breast 110% | SF-268 CNS 102% | SF-295 CNS 98.1% | SF-539 CNS 100% | UACC-257 melanoma 87.7% | M14 melanoma 87.8% | HCT-15 colon 100% | HT29 colon 88.6% | SNB-75 CNS 91.7% | SNB-19 CNS 100% | U251 CNS 103% | PC-3 prostate 86.4% | SK-MEL-5 melanoma 109% | UACC-62 melanoma 88.5% | LOX IMVI melanoma 104% | SK-MEL-28 melanoma 119%

COc1ccc(C2CC(c3cccc(Nc4ccncc4)c3)=NN2c2cc(Cl)cc(Cl)c2)cc1 (configuration not stated)
inactive: DU-145 prostate 13.3% | MDA-MB-231 breast 44.7% | SF-268 CNS 66.3% | SF-295 CNS 72.4% | SF-539 CNS 78% | UACC-257 melanoma 62% | M14 melanoma 97% | SNB-75 CNS 65.9% | SNB-19 CNS 91% | PC-3 prostate 33.8% | SK-MEL-5 melanoma 67.5% | UACC-62 melanoma 99.6%
active: K-562 leukemia 0.631% | MALME-3M melanoma -40.6% | HCT-15 colon -67.5% | HT29 colon -17.5% | U251 CNS -34.4% | LOX IMVI melanoma -52.7% | SK-MEL-28 melanoma -49.3%

CN1CCN(c2ccc3nc(-c4cc(C(C)(C)C)c(O)c(C(C)(C)C)c4)[nH]c3c2)CC1
active: K-562 leukemia -11.3% | MALME-3M melanoma -91.6% | UACC-257 melanoma -53.2% | HCT-15 colon -35.3% | HT29 colon 6.14% | LOX IMVI melanoma -37.3%
inactive: DU-145 prostate 77.6% | MDA-MB-231 breast 38.6% | SF-268 CNS 72.7% | SF-295 CNS 93.7% | SF-539 CNS 64.4% | M14 melanoma 11% | SNB-75 CNS 58.8% | SNB-19 CNS 73.6% | U251 CNS 16.5% | PC-3 prostate 58.7% | SK-MEL-5 melanoma 74.9% | UACC-62 melanoma 63.5% | SK-MEL-28 melanoma 57%

COc1ccc(Cn2nc3c(c2-c2cc(OC)c(OC)c(OC)c2)-c2oncc2CC3)cc1
inactive: DU-145 prostate 105% | K-562 leukemia 39.9% | MALME-3M melanoma 93.7% | MDA-MB-231 breast 65.8% | SF-268 CNS 96.7% | SF-295 CNS 77.2% | SF-539 CNS 89.1% | UACC-257 melanoma 104% | M14 melanoma 84.6% | HCT-15 colon 73.2% | HT29 colon 90.4% | SNB-75 CNS 62.6% | SNB-19 CNS 91.4% | U251 CNS 94.4% | PC-3 prostate 80.6% | SK-MEL-5 melanoma 70.9% | UACC-62 melanoma 86.1% | LOX IMVI melanoma 80.9% | SK-MEL-28 melanoma 91.1%

O=[N+]([O-])c1cccc(-c2nc(-c3ccc(Cl)cc3Cl)cn2-c2ccccc2)c1
active: DU-145 prostate -80.1% | MDA-MB-231 breast -14.6% | SF-268 CNS 0.437% | SF-295 CNS -74.3% | UACC-257 melanoma -63.6% | M14 melanoma -71.6% | HCT-15 colon -6.56% | HT29 colon -67.8% | SNB-75 CNS -56.7% | U251 CNS -60.5% | PC-3 prostate -47.7% | LOX IMVI melanoma 3.46% | SK-MEL-28 melanoma -16.4%
inactive: K-562 leukemia 43.5% | MALME-3M melanoma 128% | SF-539 CNS 23.6% | SNB-19 CNS 53.7% | SK-MEL-5 melanoma 71.4% | UACC-62 melanoma 31.3%

O=S(=O)(NCCNc1nccc(-c2c(-c3ccc(F)c(O)c3)nc3sccn23)n1)c1ccccc1
active: MALME-3M melanoma 1.46% | UACC-62 melanoma -0.791%
inactive: DU-145 prostate 77.5% | K-562 leukemia 37.2% | MDA-MB-231 breast 51.6% | SF-268 CNS 84.5% | SF-295 CNS 110% | SF-539 CNS 94.3% | UACC-257 melanoma 16.2% | M14 melanoma 14.5% | HCT-15 colon 92.3% | HT29 colon 64.6% | SNB-75 CNS 137% | SNB-19 CNS 113% | U251 CNS 98.8% | PC-3 prostate 67.8% | SK-MEL-5 melanoma 58.1% | LOX IMVI melanoma 27.7% | SK-MEL-28 melanoma 16.8%

CC[N+](CC)(CCCC(C)[N+]1(Cc2ccccc2)C(C)=CC=C1C)Cc1ccccc1 (configuration not stated)
inactive: DU-145 prostate 101% | K-562 leukemia 54.6% | MALME-3M melanoma 87.8% | MDA-MB-231 breast 78.6% | SF-268 CNS 98.9% | SF-295 CNS 97.8% | SF-539 CNS 97.6% | UACC-257 melanoma 84.2% | M14 melanoma 66.5% | HCT-15 colon 98.5% | HT29 colon 44.1% | SNB-75 CNS 87.6% | SNB-19 CNS 92.6% | U251 CNS 106% | PC-3 prostate 73.3% | SK-MEL-5 melanoma 68.7% | UACC-62 melanoma 73% | LOX IMVI melanoma 90.7% | SK-MEL-28 melanoma 78.8%
